Not all results are given here.
aSyn 5UTR act: Activators via SNCA 5'UTR binding, MLPCN. actives 7.1% (n = 300,000). activity score, % (tested at 7.5 µM), hits read low. alpha-synuclein 5'UTR reporter, activators screen; in the data active = activity score below about -60%
* = called active by the depositor.

SMILES	aSyn 5UTR act
COc1ccc(-n2ncc3c(NCC4CCCO4)ncnc32)cc1 (stereo unspecified)	-140.3*
COc1cccc(/C=N/NC(=O)c2[nH]nc3c2CCc2ccccc2-3)c1	-68.6*
CCn1c(=O)c(C(=O)Nc2ccccc2C)c(O)c2ccccc21	-80.5*
CCC1=[N+](CC(=O)c2ccc(C)cc2)CCn2c(C)ccc21	-193.7*
CN1CCN(CC/C=C2/c3ccccc3Sc3ccc(S(=O)(=O)N(C)C)cc32)CC1	-97.5*
CCC(=O)N1CCC(c2ccc(OC)cc2)=N1	-75.4*
CC(=C/c1ccccc1)/C=N/NC(=O)c1cccs1	-90.2*
CCCn1c(=O)c(C(=O)N/N=C/c2ccccc2F)c(O)c2ccccc21	-94.9*
CCOC(=O)c1sc(NC(=O)Nc2ccccc2F)nc1C	69.8
O=C(Cc1ccccc1)N/N=C/C=C/c1ccccc1[N+](=O)[O-]	-83.1*
CC(C)c1ccc2oc(-c3ccc(NC(=O)c4ncn[nH]4)cc3)nc2c1	-79.8*
Cc1ccc(Nc2nc(-c3ccncc3)cs2)cc1	-331.1*
CN1/C(=C/C(=O)c2ccc(Cl)cc2)Sc2cc3c(cc21)OCO3	-160.1*
O=C(COc1ccc(F)cc1)Nc1nccs1	-90.8*
COc1cccc(NC(=O)N2CCc3ccccc3C2)c1	-104.4*
O=C(/C=C/c1ccccc1Cl)Nn1cnc2ccccc2c1=O	-136.8*
CCOc1ccc(/C=N/Nc2nc(C)cs2)c(O)c1	-259.6*
Cn1c2c(c(=O)n(C)c1=O)C(C(F)(F)F)(C(F)(F)F)N=C(c1ccc(Cl)cc1)N2	99.4
CC1CCCCN1C(=O)CSc1nnc(-c2cccs2)o1 (stereo unspecified)	-107.7*
O=c1c2ccccc2nc(-c2ccco2)n1Cc1ccccc1	-214.1*
Cc1ccc(NC(=O)c2ccccc2)cc1OC(=O)c1ccccc1	-108.9*
CN(C)c1cccc(C(=O)Nc2cccc(F)c2)c1	-175.2*
Cc1ccc(Cn2ncn(-c3ccccc3)c2=O)cc1	-73.8*
COc1ccc(C2c3ccc4ccccc4c3Oc3ncn(CCN4CCOCC4)c(=N)c32)cc1OC (stereo unspecified)	105.4
CCOC(=O)C1C(=O)C=C(Nc2ccccc2F)CC1c1ccccc1 (stereo unspecified)	-113.5*
SMILES	aSyn 5UTR act
O=C(Nc1nc2ccccc2[nH]1)c1cccc(F)c1	-61.6*
O=C1/C(=C/c2cccnc2)CC/C1=C\c1cccnc1	-64.5*
O=C(Nc1ccc2ccccc2n1)c1ccc(Cl)cc1	-145.0*
CCn1ncc(Br)c1C(=O)Nc1ccc2c(c1)OCCO2	-93.6*
CC1CCCCN1C(=O)CSc1nnc(-c2ccccc2O)o1 (stereo unspecified)	-83.9*
COC(=O)c1ccc(C(=O)NC(=S)Nc2nc3c(s2)CCCC3)cc1	-66.1*
COc1ccc(-n2ncc3c(NCCCN4CCOCC4)ncnc32)cc1	-119.7*
COC(=O)c1sc2nc3c(cc2c1N)CCCC3	-143.1*
Cc1[nH]cnc1C(=O)N/N=C/c1c(Cl)cccc1Cl	-72.6*
Cn1c2ccccc2c(=O)c2cc(C#CC3(O)CCCCC3)ccc21	76.9
COc1ccc(-c2nc(-c3ccncc3)no2)cc1OC	-121.0*
CC(=O)C(C)Oc1ccc2c3c(c(=O)oc2c1)CCCC3 (stereo unspecified)	-79.1*
Cc1ccsc1/C=C1/SC(N2CCOCC2)=NC1=O	-79.6*
COC(=O)c1ccsc1NC(=O)CCc1ccccc1	-109.1*
OCc1ccc(N=Nc2ccccc2)cc1	-83.6*
CCOC(=O)c1sc(/N=C/c2c(O)ccc3ccccc23)cc1C	-72.6*
Cc1ccc(N(C(=O)Nc2ccccc2)C2=NCC(C)S2)cc1 (stereo unspecified)	-62.2*
CCOc1cc(CNc2ccc3c(c2)CCC3)ccc1OC	-162.7*
CNC(=O)c1cc2c(s1)-c1ccccc1CC2	-132.9*
Cc1cccc(OCc2nc(-c3nonc3N)no2)c1C	-143.6*
COC(=O)c1sc(-c2ccc(Cl)cc2)cc1N	-101.1*
Cc1cc(C)c(C(=O)CN2C(=O)NC3(CCCCC3)C2=O)cc1C	-73.2*
COc1cccc(NC(=O)Nc2cccc(C)n2)c1	-110.2*
CCOC(=O)c1cc(-c2ccccc2)sc1N	-94.1*
Cc1csc(SCC(=O)c2cc(C)n(Cc3cccs3)c2C)n1	73.0
SMILES	aSyn 5UTR act
CCC(=O)Nc1ccc2c(c1)ncn2-c1ccc(C)cc1	-77.0*
CCn1c(=N)n(CC(=O)c2cccc([N+](=O)[O-])c2)c2ccccc21	-82.6*
Clc1ccccc1-c1nnc(-c2cccnc2)o1	-139.3*
Cc1ccccc1-c1nc(-c2cccnc2)no1	-226.6*
NNc1nc2c(F)cccc2s1	-280.7*
Cc1cc(C(=O)CN2C(=O)NC3(CCCCC3C)C2=O)c(C)n1Cc1cccs1 (stereo unspecified)	-164.9*
CNC(=S)N1CCN(c2nc3ccccc3s2)CC1	-75.4*
CC(=O)c1cccc(NC(=O)C(=O)Nc2cccc3ccccc23)c1	-195.4*
CCC1=NN2C(=N)/C(=C\c3ccc(OCCOc4ccccc4)c(OC)c3)C(=O)N=C2S1	-125.0*
COc1ccc2oc(C(=O)Nc3nc4ccccc4[nH]3)c(C)c2c1	-102.5*
O=C(O)c1ccc(/C=N/N2CCN(c3ccccc3)CC2)cc1	-207.0*
CCc1nnc2c3cnn(-c4ccccc4)c3ncn12	-183.2*
CSc1ccc(-c2nc(CN(C)C3CCOC3)c(C)o2)cc1 (stereo unspecified)	-80.6*
O=c1oc2ccccc2cc1-c1nnc(NCc2ccco2)s1	-131.4*
C[n+]1c(/C=C/c2ccc3c(c2)OCO3)ccc2ccccc21	-149.8*
CCc1cccc(NC(=O)Nc2cccs2)c1	-243.5*
COC(=O)c1sc(NC(=O)/C=C/c2ccc(C)o2)nc1C	-65.4*
C=C[C@@]1(C)CC(=O)[C@]2(O)[C@@]3(C)[C@@H](O)CCC(C)(C)[C@@H]3[C@H](OC(C)=O)[C@H](O)[C@@]2(C)O1	66.4
Cc1ccccc1-n1nc(C)c2c(C(=O)NN)cc(-c3ccncc3)nc21	56.5
Cc1ccc(C(=O)O/N=C(\N)c2ccccn2)c(Cl)c1	107.6
O=C(Nc1nc2ccccc2s1)c1ccc(F)cc1	-89.4*
O=C(CCNc1ccc(Cl)cc1)c1cccs1	-89.3*
CCCOc1ccc(N2C(=O)CC(SCCN)C2=O)cc1 (stereo unspecified)	-71.0*
Cc1ccc(C(=O)Nc2cc3c(oc2=O)CCCC3=O)cc1	-65.1*
CCCCOC(=O)c1ccc(NC(=O)c2c(Cl)ccc(Cl)c2OC)cc1	-65.5*
SMILES	aSyn 5UTR act
Cc1ccc(COC(=O)c2cc([N+](=O)[O-])ccc2N2CCOCC2)cc1	67.9
COCCN=c1scc(-c2cccs2)n1/N=C/c1ccc(O)c(O)c1O	66.9
COc1ccc(OCc2cc(C(=O)N3CCSCC3)no2)c(Cl)c1	-107.5*
CC#CC(=O)N1CCC(CCc2ccccc2)(C(=O)OCC)CC1	46.7
Cc1ccc(N=C2N=C(N)c3ccccc32)cc1C	-78.2*
O=C(N=C1SCC(=O)N1c1ccccc1Cl)c1ccccc1	-210.5*
C/C(=N\Nc1nc(-c2ccc(C)cc2C)cs1)c1cc2ccccc2oc1=O	-72.2*
O=c1[nH]c(COc2ccc(Cl)cc2Cl)nc2ccccc12	-188.9*
CN(C)CCN(C(=O)c1ccc2c(c1)OCCO2)c1nc2c(Cl)cccc2s1	-96.8*
Clc1ccc(OCc2nc(-c3ccncc3)no2)cc1	-126.5*
O=C(Cc1ccccc1)NCc1ccc2c(c1)OCO2	-99.3*
Cc1cccc(/C(N)=N/OC(=O)CCC2CCCCC2)c1	-108.7*
COc1ccc(-c2csc(NC(=O)c3ccccc3F)c2C(=O)O)cc1	-89.5*
COc1ccc(S(=O)(=O)N2CCOCC2)cc1NC(=O)CCNC(=O)c1ccc(Br)cc1	76.6
COc1ccc(Cl)cc1C(=O)Nc1ccc2c(c1)OCCO2	-103.6*
CCOC(=O)c1ccc2nc(NC(=O)C(C)C)sc2c1	-112.6*

Compound activity deposited in PubChem by Broad Institute.
